# Assay results taken from the supplement of paper PMC6555819.
# System: VDR:RXRa (NR concentration 270 nM, RXRa partner concentration 90 nM)
# Assay: PBM binding z-score (relative to random genomic background probes); higher = stronger binding; sequences stand for … in GC…GCGATTGACAGCGTAGAATGAAGG
# Description: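 Protein-binding microarray (Agilent 4x180K custom design, double-stranded 60-nt probes: 5' GC cap, 34-nt variable region, 24-nt constant primer region; full probe sequence given). Purified or IVT nuclear receptor:RXRα heterodimers (3:1 NR:RXRα, mostly 270:90 nM) or homodimers were incubated for 1 h in PBS with 2% milk and no ligand, then detected with Alexa488 antibodies. Fluorescence from o1-orientation probes (~5 replicates averaged) was converted to z-scores against 500 random hg19 background probes. Variable regions are seed direct-repeat (DR0–DR5) sites, all their single-nucleotide variants and half-site ablations.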
row,Sequence,PBM binding z-score
1,GCGACTGGGTCAAAGCAGGTTACCATAAGGTTGG,3.06
2,GGTCGGAGGACAAGGTCAGAGCTTTGTCCGTAGA,1.78
3,CCGACTAGGGCAAGGTTACCATAACGCACAGCCA,0.178
4,ATATGTAGGTTAGCTGGGGTCATTAAGACTAGGC,5.83
5,TCGAGTAGGTTAGGGGCAATCAGAATGGCGTCGA,0.363
6,CCTGCTAGGTAAATGGTCAGCTAAAGCAGCTCGC,-0.541
7,GCAGACAGGTGAAACGCAGGTAACCCAGGGTGGC,-0.517
8,TCCTATAGGTAAAAGGTGAAAGTCGGTGTGGTAA,1.17
9,AGAATGAGGTTACCAATGATCAGGGAAACGCTTG,1.18
10,CTACCAAGGTGAACTAGGTCGTTGATTACTATTC,3.56
11,ATCTCTAGGTAAAGTTCAGTGGAAGATCGATAGA,1.44
12,TCACATAGGTAAACAGGTGAAAGTCCGTAAGTTA,0.849
13,ACTAGCAGCCCAAGTTTGGGTCACTCAAACAAAG,0.327
14,CGAACTGGGTCAAGGACAGTGAATCTCCGCACGC,1.46
15,CAAACTAGGTAACAGAGGTCAAAGTCCGTGCGTA,5.87
16,CCTAGCAGGCCAGGGTGACTCAAGCATTTCGCTT,-0.639
17,CCTAGCAGGCCGATCTGGGTCACTCAAGGCTTGA,0.114
18,CAAACTGGGTCAAGGTCAAAGTCGGTTTGTGCCA,5.18
19,CCTGCTAGGTCATGGTCAGCTGATCTACAGTATG,1.95
20,CGAACTAGGTCATTGACAGGAAAGTGAATAGTAA,1.73

row,Sequence,PBM binding z-score
1,GATACAGGGTCAGCTAGAGGCCAGATTATGGAAA,3.57
2,CCAGACAGGTGAGAAGGTACCTCAGCCTCGATTA,-0.437
3,CGTCCAAGGTCAGCAGGTCTGTGAAAGCGACGTG,4.69
4,ACATGTAGGTTAAGGGTCATTCAGGTTGGTTCGC,5.84
5,CCGACTGGGGCAAAGGTGACCATACTCAGTACGA,0.389
6,GCATATAGCTAATACAAGGTGAAAGTCCGATTGT,0.231
7,CTTCAAAGTTCAAGGTAACGTAACAGAAAGCAGC,3.51
8,TCATATAGGTAAAAGTTGAAAGTCGGTGTGGTAA,1.21
9,GATACAGGGTCAAGTCCAGAGTACGCGTATTGAT,4.66
10,CATACAGGGTGAGCTAGGCCAGAGTAGGGACGGC,-0.189
11,AGATTGAGGTTATTAAGATCAGGGAATTGCGGTC,2.28
12,CCGAGTACGTTATGGGGCATTCAGGCAACGGTGA,0.216
13,CCTACTGGGCCTAAAAGGTCATTGATGCCGATAA,4.38
14,GCTAACGGGTCAAAGGTTATAGCATGAATAGAAT,4.9
15,ATCGAAAGGTCGTGAGGTGAGTAAACAGAAAGGC,3.3
16,CCTTACGGTTCACTCCAGGTTATAGCATCGGAGT,3.4
17,ACTAGCAGGCCACGGGTCACTCAAGATTAGTCCG,1.2
18,TCATATACGTAAAGGTGAAAGTCGAACGATATGA,1.05
19,TCTAGTTGGTCACTGAGGTCACACACGACGGGTA,6.51
20,CCTCGGAGGGCAGAAGGTCAGAGCTGTCCGCTTT,1.17
